Assay results: PubChem BioAssay (NCATS)
Inconclusive results are not listed. Activity calls are given as the source filed them. Calls come from the whole dose curve; as a rule, active = well fitted curve in the direction sought with a large enough effect; inconclusive = small, poorly fitted or top-dose-only effect, or another doubt; inactive = no such curve, though single readings can be large; an effect the other way counts as inactive or inconclusive.

Tests used:
[1] = biological target: Glutathione peroxidase 1 (Homo sapiens) (UniProt P07203); test: Primary qHTS Assay for Inhibitors of Recombinant Selenoprotein Glutathione Peroxidase 1 (GPX1) (AID 1845191); note: nearly all actives have a fitted effect of over 65% in size; for activity, negative = inhibition: % is set by controls: 0 for no effect and ±100 for the full control effect
Glutathione peroxidase 1 (Homo sapiens), sequence (P07203 whole entry, looked up): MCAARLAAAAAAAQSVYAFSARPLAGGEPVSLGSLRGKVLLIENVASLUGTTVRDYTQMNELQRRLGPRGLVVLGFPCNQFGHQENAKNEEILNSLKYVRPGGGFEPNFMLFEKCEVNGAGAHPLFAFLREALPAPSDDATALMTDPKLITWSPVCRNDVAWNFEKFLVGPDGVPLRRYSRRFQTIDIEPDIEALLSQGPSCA
How it was run: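 NADPH consumption tracked by fluorescence at 340/450 nm between t=0 and t=15 min, room temperature. Final mix: 10 nM GPX1, 100 nM glutathione reductase, 1 mM GSH, 0.5 mM NADPH, 0.5 mM cumene hydroperoxide, 0.01% BSA; 30 min compound–enzyme preincubation.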

[2] = biological target: Phospholipid hydroperoxide glutathione peroxidase GPX4 (Homo sapiens) (UniProt P36969); test: Primary qHTS Assay for Inhibitors of Recombinant Selenoprotein Glutathione Peroxidase 4 (GPX4) (AID 1845192); note: nearly all actives have a fitted effect of over 65% in size; for activity change, negative = inhibition: series mostly up to about 50 µM; % is set by controls: 0 for no effect and ±100 for the full control effect
Phospholipid hydroperoxide glutathione peroxidase GPX4 (Homo sapiens), sequence (P36969 whole entry, looked up): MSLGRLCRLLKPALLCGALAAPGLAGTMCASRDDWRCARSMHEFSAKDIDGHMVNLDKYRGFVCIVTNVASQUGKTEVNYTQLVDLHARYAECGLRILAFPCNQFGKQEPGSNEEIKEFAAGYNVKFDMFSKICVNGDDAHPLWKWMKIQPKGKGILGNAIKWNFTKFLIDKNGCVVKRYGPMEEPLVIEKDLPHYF
How it was run: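 NADPH consumption followed by fluorescence at 340/450 nm, t=0 and after 15 min at room temperature. Reaction started with cumene hydroperoxide (0.5 mM final) after 30 min compound–GPX4 preincubation; final 200 nM GPX4, 100 nM GR, 1 mM GSH, 0.5 mM NADPH.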

[3] = biological target: Luciferin 4-monooxygenase (Photinus pyralis) (UniProt P08659); test: Primary firefly luciferase (FLuc) qHTS assay for identification of artifact compounds. (AID 1845220); note: nearly all actives have a fitted effect of over 60% in size;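 for activity change, negative = inhibition: series mostly up to about 54 µM; plate controls were DMSO vehicle for no effect and no enzyme for full effect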
How it was run: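 Cell-free, 1536-well qHTS. Buffer pH 7.6 with 0.01% Tween-20 and 0.05% BSA; 10 uM D-luciferin, 10 uM ATP; 10 nM P. pyralis luciferase; luminescence after 5 min.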

[4] = Primary fluorescence-based thiol-reactive (MSTI) qHTS assay for identification of artifact compounds. (AID 1845221); note: nearly all actives have a fitted effect of over 65% in size; note: potency is the fitted concentration of half-maximal effect;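 for activity change, negative = thiol reactive: series mostly up to about 54 µM; thiol-reactive compounds lower the probe fluorescence signal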
How it was run: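 Curve-fitted percent inhibition (4-parameter Hill) derived from fluorescence, Ex 525/Em 598 nm, scaled with Acetyl-MSTI and MSTI; 1 h incubation at room temperature.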

[5] = system: Nanoluciferase (engineered Oplophorus gracilirostris luciferase); test: Primary Nanoluciferase (NLuc) qHTS assay for identification of artifact compounds. (AID 1845222); note: potency is the fitted concentration of half-maximal effect;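 for activity, negative = inhibition: series mostly up to about 54 µM; 0% = DMSO and -100% = no enzyme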
How it was run: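 Compounds are pinned into diluted (1:55) conditioned medium of NLuc-expressing S16 cells and held 15 min at room temperature protected from light. Nano-Glo substrate follows, and luminescence is read 5 min later.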

[6] = Primary redox qHTS assay for identification of artifact compounds. (AID 1845223); note: potency is the fitted concentration of half-maximal effect;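 for redox activity (% of DA3003): 0% = DMSO and 100% = reference compound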
How it was run: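 Redox-cycling detection via DTT (250 uM final) oxidation coupled to Amplex Red (25 uM)/HRP (250 mU/mL) in HBSS. 15 min preincubation plus 30 min after DTT, room temperature. Ex/Em 525/598 nm; 4-parameter Hill fit against DMSO and 10 uM DA3003.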

CC1(C)CC[C@]2(C(=O)O[C@@H]3O[C@H](CO)[C@@H](O)[C@H](O)[C@H]3O)CC[C@]3(C)C(=CCC4[C@@]5(C)C[C@H](O)[C@H](O[C@@H]6O[C@H](C(=O)O)[C@@H](O)[C@H](O)[C@H]6O)[C@@](C)(CO)C5CC[C@]43C)C2C1 (some centres undefined)
inactive: Potency [1] | Potency [2] | outcome [3] inactive [at 11.6 µM] | activity change, negative = thiol reactive [4] 8.46% [at 11.5 µM] | activity, negative = inhibition [5] 1.06% [at 11.6 µM] | redox activity (% of DA3003) [6] -11.2% [at 11.5 µM]

COc1ccc(C2(O)c3ccccc3NC(=O)C2OC)cc1 (centres undefined)
inactive: Potency [1] | Potency [2] | Potency [3] | Potency [4] | Potency [5] | Potency [6]

COC(=O)[C@H](Cc1cccc(C(=N)N)c1)[C@@H](C)NC(=O)c1ccc(-c2cc[n+]([O-])cc2)cc1
inactive: Potency [1] | Potency [2] | Potency [3] | Potency [4] | Potency [5] | Potency [6]

C=C1C[C@]23C[C@@]1(O)CC[C@H]2[C@@]12C=C[C@H](O)[C@@](C)(C(=O)O1)[C@H]2[C@@H]3C(=O)O
inactive: Potency [1] | Potency [2] | Potency [3] | Potency [4] | Potency [5] | Potency [6]

CC(=O)OC1C(O)/C(C)=C\C2C(OC(=O)c3ccccc3)C(C)CC2(OC(C)=O)C(OC(C)=O)C(C)/C=C/C(C)(C)C1OC(C)=O (centres undefined)
inactive: Potency [1] | Potency [2] | Potency [3] | Potency [4] | Potency [5] | Potency [6]

CC1C(O)C(O)C2C(C(=O)OCCc3ccc(O)cc3)=COC(O[C@@H]3O[C@H](CO)[C@@H](O)[C@H](O)[C@H]3O)C12 (some centres undefined)
inactive: Potency [1] | Potency [2] | Potency [3] | Potency [5] | Potency [6]
active: Potency [4] 1.84 µM

Cc1ccc(-n2nc(C(C)(C)C)cc2NC(=O)Nc2cc(COc3cccnc3)[nH]n2)cc1
inactive: Potency [1] | Potency [2] | Potency [3] | Potency [4] | Potency [5] | Potency [6]

O=C(O)CC1(O)C(=O)Nc2ccccc21 (centres undefined)
active: Potency [4] 25.1 µM
inactive: Potency [1] | Potency [2] | Potency [3] | Potency [5] | Potency [6]

COC(=O)C1(C)CCCC2(C)c3ccc(C(C)C)cc3C(O)C(O)C12 (centres undefined)
inactive: Potency [1] | Potency [2] | Potency [3] | Potency [4] | Potency [5] | Potency [6]

N#CC1C(=O)N=C(c2cc(Cl)ccc2O)C=C1c1cc(OCc2ccccc2)cc(OCc2ccccc2)c1 (centres undefined)
inactive: Potency [1] | Potency [2] | Potency [3] | Potency [4] | Potency [5] | Potency [6]

O=C(C1OC1/C=C/c1ccc2c(c1)OCO2)N1CCCCC1 (centres undefined)
inactive: Potency [1] | Potency [2] | Potency [3] | Potency [4] | Potency [5] | Potency [6]

CC1CCC23COC(=O)C2=CC(O)CC3C1(C)CCc1ccoc1 (centres undefined)
inactive: Potency [1] | Potency [2] | Potency [3] | Potency [4] | Potency [5] | Potency [6]

CCOc1ccc(-c2nn3ncccc3c2-c2ccc(S(C)(=O)=O)cc2)cc1
inactive: Potency [1] | Potency [2] | Potency [3] | Potency [4] | Potency [5] | Potency [6]

COc1cc(O)cc(C)c1C(=O)OC1C(CO)OC(n2ccc(=O)[nH]c2=O)C1OC(C)=O (centres undefined)
active: Potency [4] 9.22 µM
inactive: Potency [1] | Potency [2] | Potency [3] | Potency [5] | Potency [6]

C=C(C)[C@@H]1CC[C@]2(CO)CC[C@]3(C)[C@H](CC[C@@H]4[C@@]5(C)CC[C@H](O)C(C)(C)[C@@H]5CC[C@]43C)[C@@H]12
inactive: Potency [1] | Potency [2] | Potency [3] | Potency [4] | Potency [5] | Potency [6]

C=C1CC23CC(=O)C4C(CO)(CO)CCCC4(C)C2CCC1C3 (centres undefined)
inactive: Potency [1] | Potency [2] | Potency [3] | Potency [4] | Potency [5] | Potency [6]

C/C(=C\CO)CC/C=C(\C)C(=O)O[C@@H]1O[C@H](CO)[C@@H](O)[C@H](O)[C@H]1O
inactive: Potency [1] | Potency [2] | Potency [3] | Potency [4] | Potency [5] | Potency [6]

O=C(O)CCc1cccc(O)c1O[C@@H]1O[C@H](CO)[C@@H](O)[C@H](O)[C@H]1O
inactive: Potency [1] | Potency [2] | Potency [3] | Potency [5] | Potency [6]
active: Potency [4] 14.7 µM

CC1(C(=O)O)CCCC2(C)C3CCC4CC3(CCC12)CC4C(=O)O (centres undefined)
inactive: Potency [1] | Potency [2] | Potency [3] | Potency [4] | Potency [5] | Potency [6]

CCOC(=O)C1=C(N)Oc2ccc(Cl)cc2C1C(C#N)C(=O)OCC (centres undefined)
inactive: Potency [1] | Potency [2] | Potency [3] | Potency [4] | Potency [5] | Potency [6]

COc1cc(/C=C/C(=O)O[C@H]2[C@H](O)[C@@H](CO)O[C@@]2(CO)O[C@H]2O[C@H](CO)[C@@H](O)[C@H](O)[C@H]2O)cc(OC)c1O
inactive: Potency [1] | Potency [2] | Potency [3] | Potency [4] | Potency [5] | Potency [6]

CC1(C)C2CC[C@@]34CC(CC[C@H]3[C@]2(C)CC[C@@H]1O[C@@H]1O[C@H](CO)[C@@H](O)[C@H](O)[C@H]1O)[C@](C)(O)C4 (some centres undefined)
inactive: Potency [1] | Potency [2] | Potency [3] | Potency [4] | Potency [5] | Potency [6]

CCCO[C@@H]1O[C@H](CO)[C@@H](O)[C@H](O)[C@H]1O[C@@H]1OC[C@@H](O)[C@H](O)[C@H]1O
inactive: Potency [1] | Potency [2] | Potency [3] | Potency [4] | Potency [5] | Potency [6]

C/C=C/C=C/C=C/C(=O)OC1C=C2C(O)OC(=O)[C@]2(O)[C@@]2(C)CCCC(C)(C)[C@H]12 (some centres undefined)
inactive: Potency [1] | Potency [2] | Potency [3] | Potency [4] | Potency [5] | Potency [6]

CC1=CCC(O)C2(C)CCC3C(C)C(=O)OC3C12 (centres undefined)
inactive: Potency [1] | Potency [2] | Potency [3] | Potency [4] | Potency [5] | Potency [6]

O=C(Cc1ccc(Cl)cc1)Nc1cnccc1C(=O)O
inactive: Potency [1] | Potency [2] | Potency [3] | Potency [4] | Potency [6]
active: Potency [5] 9.53 µM

CC[C@H](C)[C@H](NC(=O)[C@H](Cc1ccc(O)cc1)NC(=O)[C@@H](N)C(C)C)C(=O)N[C@@H](Cc1cnc[nH]1)C(=O)N1CCC[C@H]1C(=O)N[C@@H](Cc1ccccc1)C(=O)O
inactive: outcome [1] inactive [at 4.49 µM] | activity change, negative = inhibition [2] 4.63% [at 4.52 µM] | outcome [3] inactive [at 6.45 µM] | activity change, negative = thiol reactive [4] 19.3% [at 6.41 µM] | activity, negative = inhibition [5] 2.76% [at 6.45 µM] | redox activity (% of DA3003) [6] -2.99% [at 6.41 µM]

COC(=O)C1=C[C@@H](O)[C@@H](O)[C@H](O[C@@H]2O[C@H](CO)[C@@H](O)[C@H](O)[C@H]2OC(=O)/C=C/c2ccccc2)C1
inactive: Potency [1] | Potency [2] | Potency [3] | Potency [4] | Potency [5] | Potency [6]

C/C=C1/C[N+](C)([O-])C2Cc3c([nH]c4ccccc34)C(=O)CC1C2C(=O)OC (centres undefined)
inactive: Potency [1] | Potency [2] | Potency [3] | Potency [4] | Potency [5] | Potency [6]

C[C@]1(OC(=O)/C=C/c2ccccc2)C[C@@H](O)[C@]2(O)C=CO[C@@H](O[C@@H]3O[C@H](CO)[C@@H](O)[C@H](O)[C@H]3O)[C@@H]21
inactive: Potency [1] | Potency [2] | Potency [3] | Potency [4] | Potency [5] | Potency [6]

C=C1CC[C@@]2(OC1)O[C@H]1CC3C4CC=C5C[C@@H](O[C@@H]6O[C@@H](C)[C@H](O)[C@@H](O)[C@H]6O)C[C@@H](O[C@@H]6O[C@H](C)[C@H](O)[C@H](O)[C@H]6O[C@@H]6O[C@@H](C)[C@H](O)[C@@H](O)[C@H]6O)[C@]5(C)C4CC[C@]3(C)[C@H]1[C@@H]2C (some centres undefined)
inactive: Potency [1] | Potency [2] | outcome [3] inactive [at 11.6 µM] | activity change, negative = thiol reactive [4] 170% [at 11.5 µM] | activity, negative = inhibition [5] -0.58% [at 11.6 µM] | redox activity (% of DA3003) [6] 1.1% [at 11.5 µM]

C=CC(C)(O)CC/C=C(\C)COC1O[C@H](CO)[C@@H](O)[C@H](O)[C@H]1O (some centres undefined)
inactive: Potency [1] | Potency [2] | Potency [3] | Potency [5] | Potency [6]
active: Potency [4] 2.93 µM

COc1cccc(Cn2ncc3c4sc(S(C)=O)cc4n(C)c3c2=O)c1 (centres undefined)
inactive: Potency [1] | Potency [2] | Potency [3] | Potency [4] | Potency [5] | Potency [6]

CC12CC34CC(O)C5C(CO)(CO)CC(=O)CC5(C)C3CC1C2C4 (centres undefined)
inactive: Potency [1] | Potency [2] | Potency [3] | Potency [4] | Potency [5] | Potency [6]

C[C@@H]1O[C@@H](O[C@@H]2[C@@H](O)[C@H](O[C@@H]3[C@@H](O)[C@@H](O)[C@H](O[C@H]4[C@H](OC(=O)[C@]56CCC(C)(C)C[C@H]5C5=CCC7[C@@]8(C)C[C@H](O)[C@H](O[C@@H]9O[C@H](C(=O)O)[C@@H](O)[C@H](O)[C@H]9O)[C@@](C)(CO)C8[C@H](O)C[C@@]7(C)[C@]5(C)C[C@H]6O)O[C@@H](CO)[C@@H]4O)O[C@H]3C)OC[C@H]2O)[C@H](O)[C@H](O)[C@H]1O (some centres undefined)
inactive: Potency [1] | Potency [2] | activity change, negative = inhibition [3] 2.08% [at 11.6 µM] | activity change, negative = thiol reactive [4] 382% [at 11.5 µM] | activity, negative = inhibition [5] 4.49% [at 11.6 µM] | redox activity (% of DA3003) [6] 16.5% [at 11.5 µM]

CCNC(=O)C1CC(F)(c2ccc(CN3CCCC3)c(F)c2)C1 (centres undefined)
inactive: Potency [1] | Potency [2] | Potency [3] | Potency [4] | Potency [5] | Potency [6]

COC(=O)C(CC1CCCC1)c1ccc(S(C)(=O)=O)cc1 (centres undefined)
inactive: Potency [1] | Potency [2] | Potency [3] | Potency [4] | Potency [5] | Potency [6]

OC[C@H]1O[C@@H](O[C@H]2[C@H](O)[C@@H](CO)O[C@@H](OCc3ccccc3)[C@@H]2O[C@@H]2OC[C@](O)(CO)[C@H]2O)[C@H](O)[C@@H](O)[C@@H]1O
inactive: Potency [1] | Potency [2] | Potency [3] | Potency [4] | Potency [5] | Potency [6]

CCCc1[nH]nc2c1C(c1cc(Cl)cc(Cl)c1O)C(C#N)=C(N)O2 (centres undefined)
active: Potency [6] 11.9 µM
inactive: Potency [1] | Potency [2] | Potency [3] | Potency [4] | Potency [5]
